# Records with an inconclusive call do not appear. Where a call stands in place of a potency, no number is given. Unmarked numbers belong to inactive results. Active and inactive are the calls of the source. Calls follow the shape of the dose curve; as a rule, active = well fitted inhibition curve with a large enough effect; inconclusive = small, poorly fitted or top-dose-only effect; inactive = no such curve, though single readings can be large or run the other way. Where a SMILES comes first, the peptide text is derived from it. The star is where a group is joined. AFC = O=c1cc(C(F)(F)F)c2ccc(N*)cc2o1
# System: Zika virus NS2B-NS3 protease (unlinked complex)
# Assay: Primary screen GU Rhodamine qHTS for Zika virus inhibitors: Unlinked NS2B-NS3 protease assay (AID 1347159); also: nearly all actives have a fitted effect of over 60% in size
# Conditions: Recombinant ZIKV NS2B-NS3 protease, Rhodamine110 substrate fluorescence; series mostly up to 107 µM
# In short: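 Noncovalent NS2B hydrophilic domain–NS3 protease domain complex (25 nM) preincubated 15 min at room temperature with compounds (up to 114 microM) in 10 mM Tris-HCl pH 8.0, 0.01% Tween 20; 1.5 microM Rhodamine110 substrate added, fluorescence change over 15 min fitted to Hill equation.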
Compound,Potency,"activity change, negative = inhibition"
COC(=O)C1=CO[C@@H](O[C@@H]2O[C@H](CO)[C@@H](O)[C@H](O)[C@H]2O)C2C1C(=O)C[C@H]2C (stereo partly specified),inactive,
C=C1C[C@@]23CCC4[C@@](C)(CCC[C@@]4(C)C(=O)OC)C2CC[C@@H]1C3 (stereo partly specified),inactive,
COc1cc2occc2c(O[C@@H]2O[C@H](CO)[C@@H](O)[C@H](O)[C@H]2O)c1CCC(=O)O,inactive,
C/C=C(\C)C(=O)O[C@H]1[C@@H](O[C@]2(COC(=O)CC(C)C)O[C@H](COC(=O)C(C)CC)[C@@H](OC(C)=O)[C@@H]2O)O[C@H](COC(C)=O)[C@@H](O)[C@@H]1O (stereo partly specified),inactive,
C=C1[C@H](OC(C)=O)[C@H]2[C@@H](OC(C)=O)[C@](C)(OC(C)=O)C[C@]2(OC(C)=O)C(=O)[C@H](C)/C=C/C(C)(C)C(=O)[C@H](OC(=O)C(C)C)[C@H]1OC(C)=O,inactive,
CN(C)C/C=C/C(=O)Nc1cc2c(Nc3ccc(F)c(Cl)c3)ncnc2cc1OC1CCOC1 (stereo unspecified),inactive,
O=C(Nc1ccccc1-c1cn2c(CN3CCNCC3)csc2n1)c1ccc2ccccc2n1,inactive,
c1ccc(-c2ncc(CN3CCN(c4ncccn4)CC3)[nH]2)cc1,inactive,
COc1cc2ncnc(Nc3ccc(O)cc3)c2cc1OC,inactive,
C=C(C(=O)OC)C1C(O)CC2(C)C(O)CCC(=O)C2C1O (stereo unspecified),inactive,
CC1=C(C(=O)O[C@@H]2O[C@H](COC3OCC(O)C(O)C3O)[C@@H](O)[C@H](O)[C@H]2O)C(C)(C)CCC1 (stereo partly specified),inactive,
CC1(C)CCC[C@]2(C)[C@H]3CC(=O)O[C@]3(C)CC[C@@H]12,inactive,
CC1C(=O)OCC2=CCN3CCC(OC(=O)C(C)(O)C1(C)O)C23 (stereo unspecified),inactive,
CC(=O)O[C@]1(C(C)=O)CC[C@H]2[C@@H]3C[C@H](C)C4=CC(=O)C=C[C@]4(C)[C@@]3(F)[C@@H](O)C[C@@]21C,inactive,
COc1ccccc1NC(=O)OCC1CCN(C(=O)OC(C)(C)C)CC1,inactive,
Cc1cc(Nc2nc(NC(C)c3ncc(F)cn3)ncc2Cl)n[nH]1 (stereo unspecified),inactive,
CO[C@H]1C[C@@H]2CC[C@@H](C)[C@@](O)(O2)C(=O)C(=O)N2CCCC[C@H]2C(=O)O[C@H]([C@H](C)C[C@H]2CC[C@@H](OP(C)(C)=O)[C@H](OC)C2)CC(=O)[C@H](C)/C=C(\C)[C@@H](O)[C@@H](OC)C(=O)[C@H](C)C[C@H](C)/C=C/C=C/C=C/1C,inactive,
C=CC(=O)Nc1cc(Nc2nccc(-c3c[nH]c4ccccc34)n2)c(OC)cc1N(C)CCN(C)C,inactive,
CC(C)Oc1ccc(C(=O)NC(CNC(=O)CN(C)C)Cc2ccc(-c3cn4cccc(C(C)O)c4n3)cc2)cc1Cl (stereo unspecified),inactive,
CN=C(N)NCCCCC/C=C(/C)CC(C)C1OC(=O)C(C)C(O)/C=C/C(C)C(O)CC(O)C(C)C(O)CCC(C)C(O)CC2(O)OC(CC(OC(=O)CC(=O)O)CC(O)CC(O)C(C)C(O)/C(C)=C/CCC1C)CC(O)C2O (stereo unspecified),inactive,
CC1(C)CC[C@]2(C(=O)O[C@@H]3O[C@H](CO)[C@@H](O)[C@H](O)[C@H]3O)CC[C@]3(C)C(=CCC4[C@@]5(C)C[C@@H](O)[C@H](O)C(C)(C)C5CC[C@]43C)C2[C@@H]1O (stereo partly specified),inactive,
CN(c1ccccc1CNc1nc(Nc2ccc3c(c2)CC(=O)N3)ncc1C(F)(F)F)S(C)(=O)=O,inactive,
CN1CCC(Nc2nc(Nc3ccc(Oc4ccccc4)cc3)c3c(=O)[nH]cc(Br)c3n2)CC1,inactive,
CC(=O)N[C@@H](Cc1c[nH]c2ccccc12)C(=O)N[C@@H](CCC(=O)O)C(=O)N[C@@H](Cc1cnc[nH]1)C(=O)N[C@@H](CC(=O)O)C(=O)Nc1ccc2c(C(F)(F)F)cc(=O)oc2c1 (Ac-WEHD-{AFC}),inactive,
Cc1cccc(-c2[nH]c(Cc3cccc(C(N)=O)c3)nc2-c2ccc3nccnc3c2)n1,inactive,
C[C@@H]1O[C@@H](O[C@@H]2[C@@H](O[C@@H]3O[C@@H](C)[C@H](O[C@@H]4OC[C@H](O)[C@H](O[C@@H]5OC[C@@H](O)[C@H](O)[C@H]5O)[C@H]4O)[C@@H](O[C@@H]4OC[C@](O)(CO)[C@H]4O)[C@H]3O)[C@H](OC(=O)[C@]34CCC(C)(C)C[C@H]3C3=CCC5[C@@]6(C)C[C@H](O)[C@H](O[C@@H]7O[C@H](CO[C@@H]8OC[C@H](O)[C@H](O)[C@H]8O)[C@@H](O)[C@H](O)[C@H]7O)C(C)(C)C6CC[C@@]5(C)[C@]3(C)C[C@H]4O)OC[C@H]2O)[C@H](O)[C@H](O)[C@H]1O (stereo partly specified),,11.8% [at 19.1 µM]
